ALDH1A1 block: inhibitors of human aldehyde dehydrogenase 1A1. Potency, µM (doses to about 75.3 µM), without a hit: top-dose activity, negative = inhibition, actives largely listed as inhibitors. 220,000 tested, 7.3% active. AID 1030. Purified ALDH1A1, NADH fluorescence, propionaldehyde substrate; active = well fitted inhibition curve with a large enough effect, not every such curve was filed as active; inconclusive = small, poorly fitted or top-dose-only effect, or another doubt; inactive = no such curve, though single readings can be large or run the other way;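 also: potency is read from the fitted curve at half-maximal effect; plate controls were no enzyme wells and a reference inhibitor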
IMPase cell inh: membrane-permeable compound that blocks inositol monophosphatase | 120,000 tested, under 10 active | P97697 | AID 901 | inhibition (IP1 accumulation), % at 46.1 µM | CHO-M1 cells, IP1 accumulation, HTRF TR-FRET ratio; active = well fitted curve in the direction sought with a large enough effect in the signal ratio, not every such curve was filed as active; inconclusive = small, poorly fitted or top-dose-only effect, or a change in a side signal; inactive = no such curve, though single readings can be large or run the other way; the % refers to the signal ratio;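 also: cells stimulated with carbachol in lithium chloride buffer; plate controls were DMSO basal wells for no effect and reference inhibitor wells for full effect; higher means more IMPase inhibition seen as more IP1 and lower FRET ratio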
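The IP-One HTRF competitive assay in carbachol-stimulated CHO-M1 cells quantifies cellular IP1. Compounds spanned up to 46 uM final, and activity is expressed as AC50 from concentration-response fits of the ratio and donor data.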
NPSR antag: neuropeptide S receptor (human) antagonism, cAMP; CHO-NPSR cells, cAMP TR-FRET, antagonist mode; 220,000 tested, 1% active; Potency, µM (series often up to 38.3 µM), for inactives: top-dose activity change, negative = inhibition, usual class: inhibitors; Q6W5P4; also: potency is read from the fitted curve at half-maximal effect; nearly all actives have a fitted effect of over 50% in size
HPGD block: inhibitors of human 15-hydroxyprostaglandin dehydrogenase (HPGD) | P15428 | purified HPGD, NADH fluorescence kinetic, PGE2 substrate | Potency, µM, for inactives: at the top dose activity change, negative = inhibition, hits mostly inhibitors | 150,000 tested, 4.3% active; active = well fitted inhibition curve with a large enough effect, not every such curve was filed as active; inconclusive = small, poorly fitted or top-dose-only effect, or another doubt; inactive = no such curve, though single readings can be large or run the other way; also: potency is read from the fitted curve at half-maximal effect
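NADH formation kinetics: reaction with 30 uM PGE2 and 1 mM NAD+ (final), 20 nM enzyme, Tris-HCl pH 8 with Tween 20, after 15 min compound preincubation at room temperature. Fluorescence change, last versus first of five reads.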
12-hLO inh: inhibitors of human 12-lipoxygenase (ALOX12); purified 12-hLO, xylenol orange hydroperoxide absorbance; Potency, µM (titrated, usually from 57.1 µM), for inactives: at the top dose activity change, negative = inhibition, hits mostly inhibitors; 150,000 tested, 0.12% active; also: potency is read from the fitted curve at half-maximal effect; nearly all actives have a fitted effect of over 55% in size
Target sequence (P18054 whole entry, looked up): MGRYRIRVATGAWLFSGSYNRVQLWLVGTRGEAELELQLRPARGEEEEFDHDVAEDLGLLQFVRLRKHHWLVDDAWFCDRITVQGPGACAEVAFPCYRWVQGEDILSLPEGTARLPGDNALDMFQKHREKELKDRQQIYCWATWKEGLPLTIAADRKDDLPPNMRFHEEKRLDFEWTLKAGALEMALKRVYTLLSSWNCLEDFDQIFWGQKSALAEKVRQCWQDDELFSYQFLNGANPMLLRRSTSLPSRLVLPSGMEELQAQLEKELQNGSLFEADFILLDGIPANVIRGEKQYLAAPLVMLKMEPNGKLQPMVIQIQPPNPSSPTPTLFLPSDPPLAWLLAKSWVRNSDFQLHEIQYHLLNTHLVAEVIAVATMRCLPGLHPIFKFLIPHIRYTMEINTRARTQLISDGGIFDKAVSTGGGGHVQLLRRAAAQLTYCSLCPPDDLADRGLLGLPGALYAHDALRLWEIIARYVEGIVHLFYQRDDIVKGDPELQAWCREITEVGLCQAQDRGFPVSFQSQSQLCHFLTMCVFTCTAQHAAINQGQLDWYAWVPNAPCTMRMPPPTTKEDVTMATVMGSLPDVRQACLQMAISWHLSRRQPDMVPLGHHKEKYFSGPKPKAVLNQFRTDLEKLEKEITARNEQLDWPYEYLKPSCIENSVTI
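Lipoxygenase turnover measured by absorbance at 573 and 405 nm after Fe-XO development. Human 12hLO 150 nM, arachidonate 40 uM, pH 7.0 Hepes buffer with detergent; 15 min compound preincubation, 30 min reaction.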
IMPase Li inh: cell-permeable IMPase inhibitors with lithium potentiation; CHO-M1 cells, IP1 TR-FRET (IP-One), carbachol + lithium; Potency, µM (titrated, usually from 59.4 µM), for inactives: top-dose activity, negative = IMPase inhibition, hits mostly inhibitors; 210,000 tested, 0.35% active; AID 1457;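 also: IP1 builds up when IMPase is blocked and the TR-FRET signal falls; potency is read from the fitted curve at half-maximal effect; plate controls were basal vehicle for no effect and high inhibitor control for full effect; nearly all actives have a fitted effect of over 50% in size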
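CHO cells stably expressing M1 receptor (2000/well) were cultured 16–30 h, then exposed to compounds with a small lithium addition for 30 min at 37C. IP1 was measured by TR-FRET competition; AC50 from Hill fits.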
* = called active by the depositor; ? = inconclusive; · = not tested or not shown; [ ] = remark or other dose. A selection: hits, their analogues and other compounds. The true share with any hit is near 8.9%. Unless noted, calls follow the shape of the dose curve; as a rule, active = well fitted curve in the direction sought with a large enough effect; inconclusive = small, poorly fitted or top-dose-only effect, or another doubt; inactive = no such curve, though single readings can be large; an effect the other way counts as inactive or inconclusive. Unless noted, % is scaled to controls: 0 for no effect and ±100 for the full control effect.

SMILES | ALDH1A1 block | IMPase cell inh | NPSR antag | HPGD block | 12-hLO inh | IMPase Li inh
Cc1onc(-c2c(F)cccc2Cl)c1C(=O)NCc1cccs1 | 4% | 7 | -7%[46.1 µM] | -12% | -2% | 2%[38.3 µM]
CCN1C(=O)C(O)(CC(=O)c2c(C)coc2C)c2ccccc21 (stereo unspecified) | ? | · | ? | · | · | -7%
CS(=O)(=O)N1CCN(c2ncnc3c2cnn3-c2ccccc2)CC1 | ? | · | -1% | · | · | 2%
CCn1cc(Br)c(C(=O)Nc2ccc(OC)cc2)n1 | 4% | -12 | -6%[46.1 µM] | -3% | 3% | 19%[38.3 µM]
COc1ccc(-n2nnnc2SCC(=O)N2CCCc3ccccc32)cc1OC | 25µM* | 6 | -1%[46.1 µM] | -15% | -3% | 19%
O=C(NC1CCCC1)c1cnn2c(C(F)(F)F)cc(-c3ccc4c(c3)OCO4)nc12 | -3% | -11 | ? | -15% | -6% | ?
Cc1nc2cc(NC(=O)C3COc4ccccc4O3)ccc2s1 (stereo unspecified) | -13% | · | 9% | · | · | 2%
CC(C)C(NC(=O)c1ccc2c(c1)OCO2)C(=O)N/N=C\c1ccco1 (stereo unspecified) | 4% | 0 | -10%[46.1 µM] | -16% | -3% | 1%[38.3 µM]
CC(=O)c1c(C)[nH]c(C2=NNC(=NC(C)(C)C)SC2)c1C | 11µM* | · | 0% | · | · | 8%
Cc1ccc(C(C(=O)NCC2CCCO2)N(Cc2ccccc2)C(=O)c2ccc(-c3ccccc3)[nH]2)o1 (stereo unspecified) | 22µM* | 12 | -45% | ? | 1% | 6%
Cc1cc([N+](=O)[O-])ccc1NC(=O)/C=C/c1cccs1 | ? | -5 | -8% | -10% | -6% | -1%
COCCNC(=O)c1ccc(CN2CCc3ccccc3C2)cc1 | 8% | · | 13% | 14µM* | -5% | 14%
O=C(c1cnn(C(=O)COc2ccccc2F)c1)c1cc(F)ccc1O | 0.4µM* | · | 14% | · | · | ·
Cc1ccccc1N1CCN(C(=S)c2ccc(-c3ccc([N+](=O)[O-])cc3)o2)CC1 | · | · | -10% | · | · | ·
O=C(Nc1ccc(N2CCN(C(=O)c3ccccc3)CC2)cc1)c1ccc([N+](=O)[O-])o1 | 11µM* | · | ? | · | · | 29%
O=C(Nc1ccc(S(=O)(=O)NC2CCCCC2)cc1)c1ccco1 | 0% | 10 | 16%[46.1 µM] | 13µM* | -2% | 9%
Cc1ccc(NC(=S)/C(=C(\[O-])c2ccc(Cl)s2)[n+]2cccc(CO)c2)cc1C | 14µM* | · | -18% | · | · | 2%
C=CCn1c(SCC(=O)N2CCOCC2)nc2scc(-c3ccco3)c2c1=O | 18µM* | -4 | -19%[46.1 µM] | -18% | -13% | 2%[38.3 µM]
COc1cc2c(cc1OC)CN(C(=O)COc1ccc(C#N)cc1)CC2 | 0% | 4 | -12%[46.1 µM] | -3% | -2% | -2%[38.3 µM]
Cc1cc(O)cc(=O)n1C | 6% | · | 10% | · | · | 5%
CC(=O)Nc1ccc(N/C=C/C(=O)C(C)(C)C)cc1 | 22µM* | 4 | -4%[46.1 µM] | ? | -1% | 25%[38.3 µM]
Cc1ccc(C(=O)NN2C(=O)C3C4C=CC([C@@H]3C2=O)C42CC2)cc1 (stereo partly specified) | · | · | 8% | · | · | ·
O=c1c(/C=N/Nc2ccccc2)c(Sc2nnnn2-c2ccccc2)nc2ccccn12 | 2% | 1 | -5%[46.1 µM] | -4% | 1% | -3%[38.3 µM]
COc1ccc(C(=O)NC2CCCCC2)cc1S(=O)(=O)N1CCCC1 | -24% | 5 | -14%[46.1 µM] | -2% | -5% | -24%[38.3 µM]
O=C(N/N=C/c1sc(=O)n(-c2ccccc2)c1Cl)c1ccccc1 | 16µM* | · | 1% | -10% | -2% | 5%
SMILES | ALDH1A1 block | IMPase cell inh | NPSR antag | HPGD block | 12-hLO inh | IMPase Li inh
COc1ccc(NC(=O)CC2C(=O)N(CCc3ccccc3)C(=S)N2Cc2cccnc2)cc1 (stereo unspecified) | ? | 3 | -25%[46.1 µM] | -4% | -4% | 8%[38.3 µM]
Cc1nc2c3ccccc3nc(SCC(=O)c3ccc(Cl)cc3)n2n1 | 0% | · | 12% | -8% | 0% | 21%
O=c1c(-c2ccc(Cl)cc2)coc2c(CN3CCOCC3)c(O)ccc12 | ? | 2 | -10%[46.1 µM] | ? | -4% | 4%[38.3 µM]
O=C(C[N+]1(CC#Cc2ccccc2)CCOCC1)c1ccc(Cl)cc1 | 22µM* | · | -21% | · | · | 8%
Cc1ccc(NCCC(=O)c2ccc(Cl)cc2)cc1C | 2.8µM* | -1 | -4%[46.1 µM] | -10% | -1% | -2%[38.3 µM]
COC(=O)CCN(C1CCCCC1)S(=O)(=O)c1ccc(S(=O)(=O)N2CCCCC2)cc1 | 1.8µM* | 2 | -15%[46.1 µM] | -15% | -9% | 20%[38.3 µM]
COc1ccc(Cl)cc1NC(=O)Nn1cnnc1 | 5% | 1 | -3%[46.1 µM] | -2% | 0% | 21%[38.3 µM]
COc1ccc(S(=O)(=O)N(Cc2cc3cc(C)ccc3[nH]c2=O)CC2CCCO2)cc1 (stereo unspecified) | 8.9µM* | 4 | -20%[46.1 µM] | 50% | -3% | 26%[38.3 µM]
Fc1ccc(NC(=S)NC2CCCCC2)c(F)c1F | -7% | -10 | -13%[46.1 µM] | · | -1% | ·
COc1ccccc1N1CCN(/N=C/c2cc(OC)c(O)c(OC)c2)CC1 | 16µM* | · | -3% | ? | -19% | 26%
Cc1cc(N2C(=O)C(O)=C(C(=O)c3ccc(C)o3)C2c2cccs2)no1 (stereo unspecified) | 22µM* | ? | 7.9µM* | 28µM* | 13% | 10µM*
CC1CCN(C(=O)CCc2nc3cc(S(=O)(=O)N(C)C)ccc3n2C)CC1 | 11µM* | 3 | -2%[46.1 µM] | -7% | -7% | ?
COc1ccccc1C1CCN(Cc2c(C)[nH]c3ccccc23)CC1 | -3% | · | 11% | · | · | ·
CCCCCC(=O)NC(=S)Nc1cccc(C(C)=O)c1 | ? | · | -1% | 14µM* | -26% | 14%
CCc1nc2c(sc3nc4c(cc32)COC(C)(C)C4)c(=O)n1Cc1ccccc1 | 0.71µM* | 7 | -3%[46.1 µM] | ? | 7% | -4%[38.3 µM]
CCOc1ccc(N2C(=O)C3C4C=CC(CC4)C3C2=O)c([N+](=O)[O-])c1 (stereo unspecified) | 28µM* | 2 | -2%[46.1 µM] | -21% | -7% | 5%[38.3 µM]
C=CCNC(=O)c1cc2cccc(OC)c2oc1=O | -5% | · | 12% | · | · | 2%
COc1ccccc1N1C(=O)CSC1=NC(=O)c1ccccc1 | -2% | · | 8% | · | · | ·
C/[N+]([O-])=C/c1c(OCc2ccc(Cl)cc2Cl)ccc2ccccc12 | 12% | · | -9% | · | · | 11%
CCOC(=O)c1c(-c2ccccc2)csc1NC(=O)CSc1nc(N)cc(N)n1 | -4% | · | -11% | -4% | -2% | 13%
Cc1ccc(S(=O)(=O)N2CCCC2)cc1S(=O)(=O)N1CCCC1 | 18µM* | 0 | -1%[46.1 µM] | -11% | 0% | 6%
